Screens: PubChem BioAssay, several laboratories
HSF1 inhib – HSF1 inhibition; NIH3T3-HGL HSE-luciferase, MG132-induced, luminescence 8 h; hits give low values; activity change, negative = inhibition, % at 7.5 µM (by protocol); actives 0.77% (n = 300,000); AID 2098;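 active means more than half of replicate wells show activity change below -50%, luminescence cut by over half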;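 further: luciferase reports HSF-1 transcriptional activity via heat shock element; 0% = median of DMSO wells and -100% = zero luminescence signal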
AHR act – activators of human aryl hydrocarbon receptor. actives 2.5% (n = 320,000). activation, % at 5 µM. AHR-responsive luciferase reporter cells, luminescence; in the data active means activation above about 47%;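 further: 0% = vehicle wells and 100% = reference agonist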
Target sequence (P35869 whole entry, looked up): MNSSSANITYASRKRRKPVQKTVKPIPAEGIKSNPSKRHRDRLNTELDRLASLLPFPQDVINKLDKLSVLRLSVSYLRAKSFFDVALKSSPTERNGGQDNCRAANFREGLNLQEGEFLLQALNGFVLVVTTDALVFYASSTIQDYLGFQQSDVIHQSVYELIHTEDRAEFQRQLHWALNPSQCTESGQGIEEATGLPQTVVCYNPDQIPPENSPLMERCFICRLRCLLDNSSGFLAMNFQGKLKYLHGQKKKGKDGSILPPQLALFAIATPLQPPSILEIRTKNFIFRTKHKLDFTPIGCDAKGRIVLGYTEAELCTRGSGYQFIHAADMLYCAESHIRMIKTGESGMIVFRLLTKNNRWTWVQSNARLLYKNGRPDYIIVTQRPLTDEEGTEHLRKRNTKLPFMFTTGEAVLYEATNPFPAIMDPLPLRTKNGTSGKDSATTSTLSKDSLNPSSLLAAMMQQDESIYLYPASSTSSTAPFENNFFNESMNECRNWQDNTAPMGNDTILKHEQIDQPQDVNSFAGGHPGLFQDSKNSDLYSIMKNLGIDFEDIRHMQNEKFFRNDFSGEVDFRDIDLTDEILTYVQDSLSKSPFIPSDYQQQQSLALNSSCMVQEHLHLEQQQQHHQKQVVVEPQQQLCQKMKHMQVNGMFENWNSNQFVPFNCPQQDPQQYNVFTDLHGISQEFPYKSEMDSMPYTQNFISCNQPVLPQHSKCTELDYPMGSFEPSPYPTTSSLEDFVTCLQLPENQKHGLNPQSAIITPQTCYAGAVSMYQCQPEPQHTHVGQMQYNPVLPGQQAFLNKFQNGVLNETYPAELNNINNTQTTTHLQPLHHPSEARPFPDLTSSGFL
DAX1 inh – inhibitors of human orphan nuclear receptor DAX1 (NR0B1). P51843. inhibition, % at 6.75 µM. HEK293 Gal4-DAX1 luciferase reporter, luminescence. actives 0.99% (n = 340,000);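 active means inhibition above the mean over all tested compounds plus 3 SD, cut at about 4.2% in these data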;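 further: 0% = DAX1-transfected cells with DMSO and 100% = empty-vector control cells with DMSO; inhibition shows as a rise in luminescence from relieved DAX1 repression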
FXN GAA850 act – frataxin GAA850 promoter activation. HEK293 lucGAA850 FXN promoter luciferase reporter, 24 h; percent of 10 µM SAHA response. activation, % at 6 µM. actives 0.56% (n = 360,000);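 active means activation above the average of all compounds screened plus 3 SD, cutoff fixed separately per campaign, cut at about 7.5% in these data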;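 further: 0% = DMSO wells and 100% = 10 µM SAHA wells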
HSF-1 act – increases HSF-1 driven luciferase reporter signal. NIH3T3-HGL HSF-1 luciferase reporter, MG132, 8 h; 100% = twice DMSO control signal. activation, % at 9 µM. AID 504408. actives 1.7% (n = 300,000);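 active means mean replicate activation of at least 50% with a set share of replicates each reaching 50%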;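 further: 0% = median of the neutral control wells and 100% = twice that signal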
* marks the source's active call; other numbers are inactive results; nt = no result given. Most compounds without a hit are left out; they make up all but 5.4% or so of the library.

SMILES	HSF1 inhib	AHR act	DAX1 inh	FXN GAA850 act	HSF-1 act
O=C(NCCc1c[nH]c2ccccc12)/C(=C/c1cccnc1)NC(=O)c1ccco1	-3.3	4.4	4.5*	2.1	-13.2
CCOC(=O)C1C(=O)OC(C)(C)C1C(C)C(=O)c1ccc(C)cc1C (centres undefined)	15.3	-1.0	1.0	1.5	56.1*
CCC(C(N)=O)N1C(=O)C2C3CCC(C3)C2C1=O (centres undefined)	nt	nt	3.2	-0.1	nt
CCN(CC)C(=O)CSc1nc(-c2ccccc2)cc(=O)[nH]1	4.8	23.7	-0.9	-0.3	27.4
O=C(CN1C(=O)NC(Cc2ccccc2)C1=O)Nc1ccccc1OC(F)F (centres undefined)	-1.1	1.1	-1.2	1.2	-6.5
CCOc1ccccc1NC(=O)CN1CCc2ccccc2C1	2.0	15.4	1.2	0.3	8.4
Cc1nnc(NC(=O)C23CC4CC(CC(C4)C2)C3)s1	-0.5	-0.2	-0.1	0.0	11.4
COc1ccc(Cl)cc1N(CC(=O)NCCSc1ccccn1)S(=O)(=O)c1ccccc1	6.1	1.6	0.5	1.5	27.1
Clc1ccc(-c2nnc(-c3ccc(Br)o3)o2)c(Cl)c1	42.9	-1.9	3.3	1.4	60.4*
COc1ccc(Nc2ccc(C(=O)O)cc2[N+](=O)[O-])cc1	0.4	-0.3	1.6	1.4	7.4
CCOC(=O)C1=C(COC(=O)COc2cc(C)ccc2C)NC(=O)NC1C (centres undefined)	-0.2	3.1	1.3	-0.3	-0.7
O=C(NCc1ccccc1)C1CCCN(c2cnccn2)C1 (centres undefined)	0.6	32.7	0.4	0.2	-0.8
CCOc1ccc(S(=O)(=O)N2CCN(C(=O)C3CSC4(C)CCC(=O)N34)CC2)cc1 (centres undefined)	nt	-0.8	0.2	0.4	nt
Cc1noc(C)c1C(=O)N1CCC(C(=O)c2ccccc2)CC1	-61.7*	-2.7	0.9	1.6	-70.7
Cc1cnn(-c2nc(-c3cccs3)cc(C(F)(F)F)n2)c1	-6.4	5.0	-0.8	0.3	2.5
N#C/C(=N\Nc1ccccc1[N+](=O)[O-])C(=N)N1CCCCC1	34.7	7.7	7.4*	2.7	64.3*
CCCn1c(-c2ccc[nH]c2=O)nc2cc(C)c(C)cc21	26.2	17.5	4.4*	5.1	14.8
CC1=C(C(=O)OC(C)C)C(c2ccc3c(c2)OCO3)NC(=O)N1 (centres undefined)	3.0	1.3	0.8	1.0	2.9
NC(N)=N/N=C(\N=Nc1ccccc1)c1ccc(Cl)cc1	nt	nt	0.4	-0.8	nt
CCOC(=O)c1sc(N/N=C/c2cccc(C)c2)nc1C	16.8	98.0*	1.2	1.9	9.9
CCOCCCNC(=O)c1c(N)n(-c2ccc3c(c2)OCO3)c2nc3ccccc3nc12	1.4	9.8	-0.4	0.4	5.5
CC(=O)c1c(C)[nH]c(C(=O)Nc2cc(F)ccc2C)c1C	-2.6	58.2*	-0.1	-0.5	5.3
CSc1ccc(/C=N\Nc2nncn2N)cc1	37.3	10.7	-0.8	1.0	94.9*
CS(=O)(=O)N1CCN(c2ccccc2NC(=O)c2ccc(Cl)cc2)CC1	8.3	79.0*	-1.9	-0.9	22.4
CCOC(=O)C(=Cc1cc(=O)c(OC)co1)C(=O)OCC	80.2	nt	0.1	-15.0	94.4*
SMILES	HSF1 inhib	AHR act	DAX1 inh	FXN GAA850 act	HSF-1 act
Cc1ccc(C)c(CN2CCC(CNC(=O)Nc3ccc(Br)cc3F)CC2)c1	-16.3	nt	-0.1	-0.1	-6.9
Cn1cc(CCNC(=O)CC2C(=O)NCCN2Cc2cccc(Oc3ccccc3)c2)cn1 (centres undefined)	-68.8*	-1.4	-0.3	0.1	-76.8
O=C(N/N=C/c1c[nH]c2ccccc12)c1ccncc1	-0.5	26.2	1.7	-1.1	-1.1
COc1cc(NC(=O)c2csc3c2CCCC3)ncn1	14.8	5.6	3.5	5.3	21.1
Cc1cc(Cl)ccc1NC(=S)Nc1ccccn1	26.6	nt	4.3*	3.5	55.5*
COC(=O)c1ccc(COC(=O)C(CCSC)NC(=O)COc2ccccc2)cc1 (centres undefined)	3.3	-0.9	0.6	0.8	-8.5
O=C(CSc1nnc(-c2ccncc2)n1-c1ccccc1)NC1CC1	-11.8	-1.0	0.3	2.2	5.0
COc1cc(/C=C2\SC(=S)N(Nc3ccccc3)C2=O)ccc1O	38.6	3.3	1.4	3.0	31.4
COc1cc(/C=N/NC(=S)NC2CC3CCC2C3)ccc1O (centres undefined)	35.9	6.3	0.4	2.5	57.0*
Cc1cc(C)n2c(=O)c3ccc(Cl)cc3nc2c1C#N	-0.4	27.7	2.1	0.4	19.9
O=C(/C=C\c1ccco1)Nc1nc(-c2ccccc2)cs1	22.7	-1.9	-0.6	4.3	40.4
CN(CCOc1ccccc1)CC(=O)Nc1cccc(C#N)c1	3.0	-0.2	-0.1	3.5	-12.9
COCCNC(=S)N/N=C(\C)c1ccc(OC)cc1	2.2	53.8*	-0.5	2.8	9.5
CC(C)N(Cc1nccn1C)C(=O)CC1C(=O)NCCN1Cc1ccc(F)cc1 (centres undefined)	-2.5	-1.1	0.0	-0.8	-4.6
CN(CC(=O)Nc1c(Cl)cccc1Cl)C(=O)c1cccn1C	7.8	3.6	-0.8	-1.2	5.2
COc1cccc(CC2(CO)CCCN(Cc3ccc(CO)o3)C2)c1 (centres undefined)	1.4	2.2	-0.1	-0.2	-6.2
Cc1ccc2nc(-c3ccccn3)oc2c1	15.9	61.4*	-0.2	4.1	30.5
O=S(=O)(NC1CCN(S(=O)(=O)c2ccc3c(c2)OCCO3)C1)c1c(F)cccc1F (centres undefined)	nt	2.8	1.2	3.0	nt
Cc1ccc(/C=N/NC(=O)c2cccc(S(=O)(=O)Nc3ccccc3Cl)c2)o1	9.3	10.0	-1.2	2.8	66.0*
C#CCSc1nnc(-c2ccc(OC)cc2)o1	37.3	0.3	4.5*	6.1	66.2*
O=c1c2ccccc2sc2ccc(C#CC3(O)CCCCC3)cc12	-92.3*	-10.9	-6.2	-15.4	-93.5
Cc1nc2ccc(S(=O)(=O)Nc3ccccc3C)cc2s1	-4.3	-2.0	1.0	-0.4	-3.8
COc1ccccc1-c1nn2c(-c3ccco3)nnc2s1	44.4	-2.1	5.9*	6.1	61.8*
O=C(COc1ccc2c(c1)OCO2)Nc1nccs1	14.5	59.4*	-2.5	2.1	38.8
C/C(=N\OC(=O)Nc1ccccc1)c1ccc(C)cc1	13.8	5.6	5.9*	3.3	23.4
N#CCOc1nc(N2CCOCC2)nc(N2CCOCC2)n1	-5.8	-0.2	6.0*	2.7	-8.9
NS(=O)(=O)c1ccc(CCNC(=O)CNC(=O)c2ccccc2F)cc1	-4.6	-1.5	0.4	0.7	23.9
